# Experiments:
# [1] = biological target: PEG-3 (UniProt Q6IN02); assay: inhibition of PEG-3 promoter-driven reporter – cell-based, HeLa, luciferase, CREF/GAPDH counter-screen panel, dose response (AID 624167); conditions: CREF/GAPDH counter-screens; HeLa PEG-Prom luciferase reporter, overnight, run 1, dose range 1, at 100 µM (top of the series) unless noted
# [2] = biological target: PEG-3 (UniProt Q6IN02); assay: as above; conditions: CREF/GAPDH counter-screens; HeLa PEG-Prom luciferase reporter, overnight, run 2, dose range 1, at 100 µM (top of the series) unless noted
# [3] = tested on: Rat fibroblasts (CREF); assay: as above; conditions: CREF/GAPDH counter-screens; run 1, dose range 1, at 100 µM (top of the series)
# [4] = tested on: Rat fibroblasts (CREF); assay: as above; conditions: CREF/GAPDH counter-screens; run 2, dose range 1, at 100 µM (top of the series)
# [5] = biological target: Tumor necrosis factor receptor superfamily member 10B (Homo sapiens) (UniProt O14763); assay: viability loss of caspase-8 NB7 cells with TRAIL – with/without TRAIL, luminescence panel, confirmation (AID 651596); conditions: NB7 neuroblastoma + caspase-8, TRAIL sensitization, NB7 Caspase-8, with TRAIL, mean of runs, at 10 µM, stronger effect = higher value
# [6] = as above; conditions: NB7 neuroblastoma + caspase-8, without TRAIL, NB7 Caspase-8, without TRAIL, mean of runs, at 10 µM
# Sequence of PEG-3 (Q6IN02 whole entry, looked up): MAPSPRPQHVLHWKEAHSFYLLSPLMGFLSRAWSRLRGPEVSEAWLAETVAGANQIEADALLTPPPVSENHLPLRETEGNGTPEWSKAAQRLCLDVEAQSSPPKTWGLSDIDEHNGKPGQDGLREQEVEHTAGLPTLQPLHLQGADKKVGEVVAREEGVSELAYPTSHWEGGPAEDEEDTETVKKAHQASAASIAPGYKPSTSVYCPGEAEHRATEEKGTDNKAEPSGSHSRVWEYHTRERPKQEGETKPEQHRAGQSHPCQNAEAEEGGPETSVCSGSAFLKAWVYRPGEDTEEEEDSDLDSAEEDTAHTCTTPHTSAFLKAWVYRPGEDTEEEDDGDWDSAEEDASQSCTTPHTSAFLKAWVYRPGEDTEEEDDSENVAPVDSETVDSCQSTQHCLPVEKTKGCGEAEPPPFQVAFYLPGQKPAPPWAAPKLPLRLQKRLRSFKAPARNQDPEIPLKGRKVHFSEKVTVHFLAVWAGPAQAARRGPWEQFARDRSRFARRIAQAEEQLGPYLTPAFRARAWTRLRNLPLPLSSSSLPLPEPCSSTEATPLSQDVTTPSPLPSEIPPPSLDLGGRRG
# Sequence of Tumor necrosis factor receptor superfamily member 10B (Homo sapiens) (O14763 whole entry, looked up): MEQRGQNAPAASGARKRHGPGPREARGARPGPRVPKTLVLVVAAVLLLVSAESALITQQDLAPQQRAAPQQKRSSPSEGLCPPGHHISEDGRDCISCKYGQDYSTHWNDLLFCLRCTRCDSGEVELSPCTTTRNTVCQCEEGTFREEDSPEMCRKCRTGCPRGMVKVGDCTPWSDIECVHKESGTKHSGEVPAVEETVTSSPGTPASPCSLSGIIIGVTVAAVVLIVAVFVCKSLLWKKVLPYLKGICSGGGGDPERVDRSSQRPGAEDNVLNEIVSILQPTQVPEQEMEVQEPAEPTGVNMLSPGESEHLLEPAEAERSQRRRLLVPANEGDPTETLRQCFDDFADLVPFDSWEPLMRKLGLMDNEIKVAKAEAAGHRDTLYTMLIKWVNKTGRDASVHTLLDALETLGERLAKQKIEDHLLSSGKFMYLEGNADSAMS
SMILES,inhibition [1],inhibition [2],inhibition [3],inhibition [4],activity [5],activity [6]
O=[N+]([O-])c1nn(-c2ccc3c(c2)OCCO3)n(O)c1=Nc1ccc(Cl)cc1,48.4%,73.7%,13.6%,8.03%,–,–
CS(=O)(=O)Nc1cccc(NC(=O)C2Cc3c(-c4ccccc4)ccnc3O2)c1 (centres undefined),58.9%,75.2%,35.5%,40%,57%,69.3%
Cc1ccc(-c2cc3c(N=O)c4ccccc4c-3n[nH]2)cc1,75.1%,86.7%,87.3%,78.5%,–,–
CCCCC(=O)NC(c1ccc(OC)cc1)c1ccc2cccnc2c1O (centres undefined),73.4%,80.2%,35.2%,28.7%,–,–
CCCn1c(C)cc(C(=O)CN2C(=O)c3ccccc3S2(=O)=O)c1C,97.5%,98.9%,91.2%,92.1%,60.1%,62.3%
COCCn1c(C)cc(C(=O)COC(=O)c2cccc(O)c2)c1C,89.5%,91.3%,98.3%,97.1%,86.2%,87.7%
C=CCn1c(C)cc(C(=O)CN2C(=O)c3ccccc3S2(=O)=O)c1C,94.5%,96.6%,99.2%,96.4%,88.8%,91.4%
O=C1c2cccc3cc([N+](=O)[O-])cc(c23)C(=O)N1CCN1CCCC1,102%,99.1%,80.3%,83%,41.1%,67.3%
CCOc1ccc(NC(=O)c2ccccn2)cc1,88.8%,91.5%,97.1%,95.5%,92.4%,89.9%
CC(=O)CSc1ccc(-c2nc3cc(C)c(C)cc3[nH]2)cn1,102%,101%,95.4%,95.4%,89.6%,88.5%
COc1ccc(N(C(=O)CCl)C(C(=O)NC2CCCCC2)c2cccnc2)cc1 (centres undefined),99.1%,102%,97.1%,94.1%,99.5%,98.7%
O=C(Nc1ccccn1)c1cc2ccccc2o1,82.3%,96.6%,99.4%,98.8%,90.3%,89.6%
CCOc1ccc(-c2ccc(SC)nn2)cc1,95%,92.5%,97.5%,98.9%,95.2%,95.1%
Cc1ccc(-c2nc(-c3ccccn3)no2)cc1,99.3%,96%,100%,99.7%,96.8%,96.3%
COc1ccc(/C=N/Nc2nncc3ccccc23)cc1,92.6%,95.4%,97.8%,98.9%,97.3%,97%
